The list is not random: actives were taken first. Their share in the collection is about 2.5%.
ANO1 activ: TMEM16A chloride channel activators or potentiators, primary screen, cell-based, HTS | Anoctamin-1 (Mus musculus), Q8BHY3 | HEK293 TMEM16A/YFP-H148Q/I152L, iodide quench fluorescence; active compounds read low | B-score at 10 µM | 340,000 compounds, 0.3% hits | AID 623877, 2012;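 active = fluorescence-ratio B-score plate-corrected deviation score at least 3 library SD below zero, with starting fluorescence score within 5 deviations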;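 note: channel opened by trigger with iodide after compound preincubation; score built on the fluorescence ratio of max minus min over baseline; more negative score means more quench and so TMEM16A activation or potentiation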
PKA-R1A activ: activators of PKA-R1A holoenzyme, primary screen, biochemical, fluorescence polarization, Cy5-IP20, bovine R1A, mouse PKAc | cAMP-dependent protein kinase type I-alpha regulatory subunit (Bos taurus) + … | PKA-R1A dissociation; scaled: DMSO 0%, 113 µM cGMP 100% | activation, % at 11.4 µM | 340,000 compounds, 0.083% hits;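 active = percent activation above the mean of all tested compounds plus 3 SD, cut at about 19% in these data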;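 note: higher means more PKAc released from R1A so a rise in polarization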
ANO1 block: TMEM16A chloride channel inhibitors, primary screen, cell-based, HTS; 310,000 compounds, 1.2% hits; AID 588511, 2011; HEK293 TMEM16A/YFP iodide influx fluorescence, ionomycin; normalized B-score (activity score, 25-100; higher = stronger inhibition) at 10 µM; Anoctamin-1 (Mus musculus), Q8BHY3;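 active = ratio plate-corrected score three or more library SD toward inhibition, starting fluorescence score within five deviations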;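 note: score derived from kinetic fluorescence span divided by baseline fluorescence per well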
CHT PAM: CHT positive allosteric modulators, primary screen, cell-based, membrane potential dye, choline EC20; High affinity choline transporter 1 (Homo sapiens), Q9GZV3; CHT-expressing cells; active compounds read high; LV-AA mutant CHT in HEK293 cells; B-score at 10 µM; 310,000 compounds, 0.49% hits;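 active = initial fluorescence not abnormally high and integrated response B-score, plate-corrected, over 3 SD above library mean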
PKA-R2B act: activators of PKA-R2B holoenzyme, primary screen, biochemical, fluorescence polarization, Cy5-IP20, human. activation, % at 11.4 µM. cAMP-dependent protein kinase catalytic subunit beta (Homo sapiens) + cAMP-dependent …. AID 504700, 2011. PKA-R2B holoenzyme dissociation; R2B truncated from residue 108, S112A mutant; 0% DMSO only, 100% 113 µM cGMP. 340,000 compounds, 0.079% hits;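 active = activation above a cutoff set at the mean over all compounds plus 3 SD, cut at about 18% in these data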;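 note: higher means more holoenzyme dissociation and a rise in polarization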
Target sequence (P31323 whole entry, looked up, other chains not shown, the tested form may be a part): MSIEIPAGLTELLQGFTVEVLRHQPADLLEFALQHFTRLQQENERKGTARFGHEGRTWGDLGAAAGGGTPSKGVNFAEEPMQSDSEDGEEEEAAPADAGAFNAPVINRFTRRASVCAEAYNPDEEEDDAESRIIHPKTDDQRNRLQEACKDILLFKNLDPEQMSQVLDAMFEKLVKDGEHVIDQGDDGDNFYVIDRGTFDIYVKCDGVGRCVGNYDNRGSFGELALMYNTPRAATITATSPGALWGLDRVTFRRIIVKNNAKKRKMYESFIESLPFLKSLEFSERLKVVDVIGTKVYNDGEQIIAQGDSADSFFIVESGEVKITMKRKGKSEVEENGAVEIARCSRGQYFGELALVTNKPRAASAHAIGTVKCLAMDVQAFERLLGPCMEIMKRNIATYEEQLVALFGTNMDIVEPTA
CHT block: inhibitors of human choline transporter CHT; High affinity choline transporter 1 (Homo sapiens), Q9GZV3; CHT-expressing cells, membrane potential dye, choline response; active compounds read low; B-score at 10 µM; 310,000 compounds, 0.86% hits; AID 488975, 2010;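 active = B-score over 3 SD under the library average, and starting fluorescence ratio not unusually high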;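 note: choline stimulus applied at its EC90 after an EC20 pre-addition; B-score computed on integrated fluorescence ratio after choline addition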
Large screens that a line does not name were inactive.

Nc1nnc(SCC(=O)NN2C(=O)NC3(CCCCC3)C2=O)s1	none
COc1cccc(/C=C2\Oc3cc(OCC(=O)N4CCCC4)ccc3C2=O)c1OC	ANO1 activ -38
N#C/C(=C(/O)COc1ccccc1)c1nc2ccccc2s1	none
CC(=O)Nc1ccc(S(=O)(=O)Oc2ccc3c(c2)C(C)=CC(C)(C)N3)cc1	ANO1 block 25 (no result: ANO1 activ, PKA-R1A activ, PKA-R2B act)
Cc1ccc(C(=O)C(C)N2C(=O)NC(C)(c3ccccc3)C2=O)cc1 (centres undefined)	none
COc1ccc(CCC(=O)N2CCc3ccccc32)cc1	none
C[N+]1=C(/C=C/Nc2ccccc2Cl)C(C)(C)c2ccccc21	none
CC(=O)NCCSc1ccc(S(=O)(=O)N2CCCC2)cn1	ANO1 activ -20.9 (no result: ANO1 block, CHT PAM, CHT block)
COc1nnc(-c2ccc(N3CCCCC3)c(NC(=O)C3CCCCC3)c2)c2ccccc12	ANO1 block 100
CC(=O)Nc1ccc(SCC(=O)c2cc(C)n(-c3ccccc3F)c2C)cc1	none
O=C(c1c(F)cccc1F)N1CCN=C1SCc1ccccc1	none
COCCCNCCOCCOc1ccc(Cl)cc1C(C)(C)C	none
CCOC(=O)c1cnc(-n2nc(C)cc2C)nc1NC1CCCCC1	ANO1 block 100
CCc1ccc2oc(-c3ccc(OC)cc3)cc(=Nc3c(C)n(C)n(-c4ccccc4)c3=O)c2c1	ANO1 block 100
CCCCC(=O)NC(c1ccc([N+](=O)[O-])cc1)c1c(O)ccc2ccccc12 (centres undefined)	ANO1 block 100
Cc1cc(C)nc(N2CCC(CNC(=O)CCc3ccccc3)CC2)n1	ANO1 activ -7.71
COCCCNc1nc(-c2ccc(Cl)cc2)nc2ccccc12	ANO1 block 25
CC(C)(C)OC(=O)CC[C@@H](C(=O)NCCCCCCCCCCC(=O)N1CCN(C(=O)OC(C)(C)C)CC1)n1cc(CCCCCNC(=O)OC(C)(C)C)nn1	none
Cc1cc(Cl)ccc1OCC(=O)Nc1ccncc1	ANO1 block 25
COc1ccc(C(=O)Nc2ccccc2-c2nnn(CC(=O)N3CCOCC3)n2)cc1	none
COC(=O)c1c(C)cccc1C1CN=NC12Cc1ccccc1C2=O (centres undefined)	ANO1 activ -7.37 (no result: ANO1 block, CHT PAM, CHT block)
Fc1ccc(-[n+]2nc(Nc3ccccc3)sc2-c2c3ccccc3cc3ccccc23)cc1	none
CCOc1cc(CNCCO)cc(Br)c1OCc1ccc(Cl)cc1Cl	ANO1 block 100
NC(=S)N/N=C/c1c[nH]c2ccc(OCc3ccccc3)cc12	ANO1 block 25
CCC(=O)NC(c1ccc([N+](=O)[O-])cc1)c1c(O)ccc2ccccc12 (centres undefined)	none
N#C/C(=C(/O)c1ccc(F)cc1)c1nc2ccccc2s1	ANO1 block 25
CCC(C)(C)C1CCC2(CC1)NC(CO)(CO)CO2 (centres undefined)	ANO1 activ -4.9
CN(Cc1nc(-c2cccs2)no1)CC1(N2CCOCC2)CCCCC1	none
CCc1c(C)sc2nc(C(C)C)nc(SCC(=O)N3CCc4ccccc4C3)c12	ANO1 block 100 (no result: ANO1 activ, PKA-R1A activ, PKA-R2B act)
O=C(CSc1nnc(Cn2nnc3ccccc32)o1)N(Cc1ccc(Cl)cc1)c1ccccc1	ANO1 block 100
COc1ccc(OC)c(S(=O)(=O)Nc2c(C)cccc2C)c1	none
CCC(O)c1cnc(OCc2ccccc2)nc1OCc1ccccc1 (centres undefined)	none (no result: ANO1 activ, ANO1 block, CHT PAM, CHT block)
O=C(Nc1ccn(Cc2ccc(Cl)cc2)n1)c1ccccc1	ANO1 block 25
CC(C)(c1ccccc1)c1ccc(OCC(O)CNC2CCN(Cc3ccccc3)CC2)cc1 (centres undefined)	ANO1 block 100
CCOC(=O)c1cc2c(=O)n3ccccc3nc2n(CCCOC)c1=NC(C)=O	CHT PAM 12.9
O=C1CC(C(=O)N2CCc3ccccc32)CN1c1cccc(C(F)(F)F)c1 (centres undefined)	none (no result: ANO1 block, CHT PAM, CHT block)
COc1ccc(C(CNC(=O)c2ccc(N3CCCC3=O)cc2)N(C)C)cc1 (centres undefined)	ANO1 block 25
CCCS(=O)(=O)N1CCC(C(=O)NCCCOC(C)C)CC1	none
OCC1(Cc2ccccc2)CCN(Cc2cnc(-c3cccc4ccccc34)nc2)CC1	none
CCN(CC)S(=O)(=O)c1ccc(C(=O)Oc2cc(C)[nH]c(=O)c2[N+](=O)[O-])cc1	none
CCCCn1c(=O)c(F)cn(Cc2ccc(OC)c([N+](=O)[O-])c2)c1=O	none
Cc1ccc2cc(C#N)c(N3CCCN(C(=O)C4CCCO4)CC3)nc2c1 (centres undefined)	none
O=C(COC(=O)c1ccc(S(=O)(=O)C(F)F)cc1)NC(=O)NC1CCCCC1	none
COc1ccc(CNC(=O)CCNS(=O)(=O)c2cc(Br)cnc2N)cc1	none
COc1cc(-n2nc(C)c3c2OC(N)=C(C#N)C3c2ccccc2)c(Cl)c(Br)c1O (centres undefined)	CHT block -10
CC(=O)Nc1ccc2ccccc2c1	none
CCOC(=O)CSc1cc(CS(C)(=O)=O)nc(-c2ccccn2)n1	ANO1 activ -6.65
Nc1ccc(N2CCCCC2)c2nonc12	CHT block -7.62
O=C(CNC(=O)c1ccc(Cl)cc1)NNc1c(F)c(F)cc(F)c1F	none (no result: ANO1 block, CHT PAM, CHT block)
CC(=O)Nc1ccc(S(=O)(=O)n2cnc(C)c2)cc1	none
COc1ccc(NC2CCCN(C(=O)CN3C(=O)c4ccccc4C3=O)C2)cc1OC (centres undefined)	none
C=CCn1c(-c2cccs2)nc2ccccc21	none
NC(=NCCc1c[nH]c2ccccc12)NC(=O)c1ccc(Cl)cc1	ANO1 block 100
CSCC[C@H](NC(=O)c1ccc2c(c1)OCO2)c1nnc2ccccn12	none
CCCSc1nnc(NC(=O)Nc2ccc(F)cc2)s1	ANO1 block 100
CC1=C(C(=O)NC2CCCc3c2cnn3-c2cccc(C)c2C)OCCO1 (centres undefined)	none
CCOc1cc(CNS(=O)(=O)c2ccc3c(c2)CC(=O)N3C)cc(OCC)c1OCC	ANO1 activ -5.2
COC(=O)c1cccc(CSc2nc3ccccc3[nH]2)c1	ANO1 block 25

Screens: PubChem BioAssay, several laboratories
